Luciferase inh – Photinus pyralis luciferase inhibition. P08659. purified P. pyralis luciferase, luminescence, biochemical. Potency, µM (titrated, usually from 115 µM), actives largely listed as inhibitors. actives 2.5% (n = 76,000). AID 1347043; note: nearly all actives have a fitted effect of over 65% in size
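Purified 10nM P. pyralis luciferase with 10uM D-luciferin and 10uM ATP in 50mM Tris acetate pH 7.5, 10mM Mg acetate, 0.01% Tween-20, 0.05% BSA. qHTS titration; luminescence read by CCD imager.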
NPR1 antag – human Npr1 receptor antagonism. P16066. HEK293 hNpr1 GloSensor cGMP, ANP-stimulated luminescence. actives 1.6% (n = 76,000). Potency, µM (titrated, usually from 46.3 µM), for inactives: at the top dose activity change, negative = inhibition, hits mostly inhibitors; calls by dose curve; note: nearly all actives have a fitted effect of over 60% in size
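HEK293 cells stably expressing human Npr1 and cGMP GloSensor pGS-40F, loaded 2 h with 2% GloSensor reagent, given compound 30 min at room temperature. Luminescence read before and 20 min after 0.1 nM hNppA.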
HEK cytotox – kills HEK 293 cells | HEK 293 viability, ATP luminescence (CellTiter-Glo), 48-72 h | Potency, µM (titrated, usually from 115 µM), without a hit: at the highest dose activity change, negative = cytotoxicity, usual class: inhibitors | actives 6.6% (n = 94,000); note: nearly all actives have a fitted effect of over 60% in size
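HEK 293 seeded at 250 cells/well receive compound via pintool. After 48 or 72 hr at 37 degree Celsius, 5% CO2 and 95% humidity, CellTiter-Glo is dispensed and luminescence read following 10 min at room temperature.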
SNCA expr inhib – reduces expression of the alpha-synuclein gene; HEK-293 SNCA-luciferase knock-in, luminescence, 24 h; Potency, µM (highest dose often 57.2 µM), without a hit: at the top dose activity change, negative = inhibition, usual class: inhibitors; actives 0.17% (n = 140,000); AID 1671194;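 note: plate controls were DMSO cells for no effect and cell-free wells for full effect; nearly all actives have a fitted effect of over 45% in size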
NIH3T3 tox – cytotoxic compounds in NIH 3T3 cells. NIH 3T3 viability, CellTiter-Glo ATP luminescence, 48-72 h. Potency, µM (doses to about 96.7 µM), without a hit: at the highest dose activity change, negative = cytotoxicity, most hits filed as inhibitors. actives 4.3% (n = 94,000); note: nearly all actives have a fitted effect of over 55% in size
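Luminescent ATP readout (CellTiter-Glo, 10 min RT) after 48 or 72 hr compound exposure of NIH 3T3 cells seeded at 400 cells/well in 1536-well format; quantitative HTS.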
SNCA viab count – cell viability loss counter-screen; HEK-293-SNCA-luc viability, GF-AFC fluorescence, 24 h; Potency, µM (doses to about 57.1 µM), for inactives: top-dose activity change, negative = cytotoxicity, hits mostly cytotoxic; actives 0.12% (n = 150,000);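 note: 0% = DMSO-treated cells and -100% = medium-only wells without cells; nearly all actives have a fitted effect of over 30% in size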
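HEK-293-SNCA-luc cells (1500/well) plated 24 h, then exposed 24 h to a dilution series; GF-AFC added 30 min at 37C, fluorescence 405/540 nm; normalised to medium-only and DMSO wells, Hill fit.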
* = called active by the depositor; i = inactive; ? = inconclusive; · = no result shown; [ ] = dose if it differs, or a comment. Compounds with a hit are over-represented: about 7.4% of the library has one in this group of screens. Unless noted, calls come from the whole dose curve; as a rule, active = well fitted curve in the direction sought with a large enough effect; inconclusive = small, poorly fitted or top-dose-only effect, or another doubt; inactive = no such curve, though single readings can be large; an effect the other way counts as inactive or inconclusive. Unless noted, % is set by controls: 0 for no effect and ±100 for the full control effect; potency is the fitted concentration of half-maximal effect.

SMILES	Luciferase inh	NPR1 antag	HEK cytotox	SNCA expr inhib	NIH3T3 tox	SNCA viab count
CCn1ccc(C(=O)NCCc2noc(-c3cccnc3)n2)n1	i	3%	?	5%	?	-3%[12.5 µM]
CN1CCC(NC(=O)CCC[C@@H]2[C@H]3CCCN4CCC[C@@H](CN2C)[C@@H]34)CC1	i	-1%	1%	7%	i	11%
O=C(Cc1ccccc1F)NCCC1CCN(C(=O)Nc2cc(F)cc(F)c2)CC1	i	-23%	-14%	3%	?	2%
COc1cccc(OC)c1CN1CCC2(CC1)CC(O)CCO2 (stereo not given)	i	0%	-11%	-4%	-1%	1%
COc1ccc([C@H]2C[C@@H](O)[C@@H](O)[C@@H]2NCc2ccc(Cl)cc2)cc1	i	-21%[70.6 µM]	100µM*	?	?	-20%[87.6 µM]
O=C(NCc1ccc(Cl)cc1)[C@@H]1Cc2nc[nH]c2CN1Cc1ccc(CO)o1	i	1%[70.6 µM]	i	-16%[87.6 µM]	4%[138 µM]	0%[87.6 µM]
CCc1ccc(-n2nc(C)c3c(C(=O)N4CCN(c5cccc(Cl)c5)CC4)cc(C)nc32)cc1	·	·	·	-3%	·	-6%
Cn1ncc2c(C(=O)NCCc3ccccc3F)cc(-c3ccc(F)cc3)nc21	·	·	32µM*	-23%	?	-19%
Cn1ccc(NC(=O)c2ccc3c(c2)NC(C)(COc2ccccc2)CO3)n1 (stereo not given)	?	?	100µM*	-16%[87.6 µM]	?	-3%[87.6 µM]
COc1ccc(-c2cc(-c3cccnc3OC)cn3cncc23)cc1	i	-20%[70.6 µM]	?	-7%[87.6 µM]	35µM*	-9%[87.6 µM]
CN1c2cc(C(=O)Nc3cccc(OC(F)(F)F)c3)ccc2C(=O)N2CCCCC21 (stereo not given)	?	?	18µM*	-12%	?	5%[12.5 µM]
COc1ccc(-c2cnc3n[nH]c(-c4ccc(F)cc4C)c3n2)cc1	i	-1%[70.6 µM]	45µM*	27%[87.6 µM]	32µM*	-5%[87.6 µM]
CCN1C(=O)CCc2cc(NC(=O)c3cncc(Br)c3)ccc21	i	1%	?	?	-22%	5%
Cc1ccc(-c2cc3c(=O)n(CCNC(=O)C4CCCCC4)ccn3n2)cc1C	0.63µM*	-5%	-1%	55%	0%	-4%
CCN1c2cc(C(=O)Nc3ccc(Cl)c(Cl)c3)ccc2C(=O)N2CCCCCC21 (stereo not given)	i	-2%	?	?	45µM*	-2%[12.5 µM]
COc1ccc(-c2ccc3ncc(Nc4cccc(N[S+](C)(=O)[O-])c4)n3n2)cc1OC	40µM*	-2%	?	30%	?	8%
O=C(NCc1cccc(F)c1)C1CCCN(Cc2cccc(-c3ccc(F)cc3F)c2)C1 (stereo not given)	·	·	45µM*	?	35µM*	?
CC(C)CN1CC[C@H](c2nc3ccccc3n2C)C1	22µM*	0%[70.6 µM]	?	2%[87.6 µM]	-24%[230 µM]	-12%[87.6 µM]
CC(C)(C)c1nc(C(=O)NCCc2ccc(Cl)cc2)n2ccncc12	·	·	35µM*	-10%	?	-17%
Cn1nccc1C(O)c1cc2n(n1)CCN(C(=O)CCN1CCCO1)C2 (stereo not given)	i	1%	i	0%	4%	0%
COc1cccc(N2CC(C(=O)NCC(F)(F)F)NC2=O)c1 (stereo not given)	i	28%[70.6 µM]	i	?	-14%[138 µM]	1%[87.6 µM]
O=C(Nc1cnc(-c2ccc(Cl)cc2)nc1)c1ccccc1Cl	0.63µM*	?	?	39%	2%	-11%
Cc1noc(C)c1-c1ccc2c(n1)CN(Cc1ccc(C(F)(F)F)cc1)C(=O)CO2	i	-24%[70.6 µM]	?	7%[87.6 µM]	?	8%[87.6 µM]
Cc1nnn2c(C(=O)NCc3ccc(Cl)cc3)cccc12	i	0%[70.6 µM]	79µM*	-2%[87.6 µM]	35µM*	-5%[87.6 µM]
CCC(NC(=O)c1ccc2nc(-c3ccc(F)cc3)cn2c1)c1ncc(C)[nH]1 (stereo not given)	7.9µM*	-6%	?	53%	?	-2%
SMILES	Luciferase inh	NPR1 antag	HEK cytotox	SNCA expr inhib	NIH3T3 tox	SNCA viab count
O=C1NC2(Cc3ccccc31)CN(C(=O)c1ccc3c(c1)OCO3)C2	·	·	i	22%	-12%	0%
CNC(=O)CCn1ncc2cc(OC3CCc4cccc(-c5cccc(OC)c5)c43)ccc21 (stereo not given)	i	?	?	?	?	?
Cn1ncc2c(C(=O)NCCc3cccc(F)c3)cc(-c3ccccc3C(F)(F)F)nc21	·	·	40µM*	·	?	·
Cc1nc2ccc(CNC(=O)c3cccc(CCC(C)(C)O)c3)cc2[nH]1	i	-12%	3%	12%	?	0%
CC1(COCC2CC2)COc2ccc(C(=O)NCc3ccccc3)cc2N1 (stereo not given)	i	-7%[70.6 µM]	?	-3%[87.6 µM]	?	-3%[87.6 µM]
CCc1nc2c(c(-c3ccc(Cl)cc3)n1)CN(Cc1ccc(F)cc1)CC2	i	1%	45µM*	?	22µM*	?
CCCCNC(=O)CCc1cc2ccc(C)cc2[nH]c1=O	i	-1%	11%	11%	-8%	0%
O=C(NCc1ccccn1)c1ccc2c(c1)n(Cc1cccc(F)c1)c(=O)c1ccnn12	i	-1%	?	16%	?	11%
Cc1nnc(-c2cc(-c3ccc(CO)cc3)ccn2)n1Cc1ccccc1	i	2%[70.6 µM]	?	96%[87.6 µM]	?	-2%[87.6 µM]
NCc1cccc(-c2cccc(O)c2)c1	·	·	-11%[172 µM]	30%[87.6 µM]	-21%[138 µM]	-3%[87.6 µM]
CC1=C[C@@H](CN2CCOCC2)[C@H](C(C)C)C[C@H]1Cc1nnc(C)o1	i	0%[70.6 µM]	?	-19%[87.6 µM]	-17%[174 µM]	-11%[87.6 µM]
COc1ccc(S(=O)(=O)N2CCc3c(C(=O)N(C)C)cccc32)cc1	i	-1%	-21%	3%	-23%	5%
CCOc1ccc(-c2cc3c(=O)n(CCNC(=O)c4ccccc4OC)ccn3n2)cc1	16µM*	-24%	?	?	i	?
COc1cccc([S+](=O)([O-])NC2CCCN(c3ccc4nnc(C)n4n3)C2)c1 (stereo not given)	·	·	4%	·	-28%	·
COc1cccc(C(=O)Nc2cc(C3CCCC3)nn2C)c1	·	·	?	18%[87.6 µM]	?	-4%[87.6 µM]
